Source: PubChem (National Center for Advancing Translational Sciences (NCATS))
Hits are enriched below; roughly 10% of the tested compounds scored in any of these assays.
BAZ2B block = qHTS Assay for Inhibitors of BAZ2B; 360,000 compounds, 4.4% hits; Potency, µM (titrated, usually from 114 µM), for the others: at the highest dose activity change, negative = inhibition, most hits filed as inhibitors; Bromodomain adjacent to zinc finger domain protein 2B (Homo sapiens), Q9UIF8; AlphaScreen BAZ2B-H3K14Ac peptide displacement; note: % is set by controls: 0 for no effect and ±100 for the full control effect; nearly all actives have a fitted effect of over 60% in size
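Complex of BAZ2B and biotin-H3K14Ac (50 nM apiece) forms over 30 min at RT, then faces library compounds up to 110 uM for another 30 min; AlphaScreen beads added, 20 min dark incubation, luminescence read.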
JMJD2A Tudor = qHTS Assay for Inhibitors of JMJD2A-Tudor Domain; AID 504339, 2011; Lysine-specific demethylase 4A (Homo sapiens), O75164; AlphaScreen JMJD2A-Tudor / H3K4me3 peptide binding; 390,000 compounds, 4.4% hits; Potency, µM (titrated, usually from 114 µM), for inactives: at the highest dose activity change, negative = inhibition, most hits filed as inhibitors; note: % is set by controls: 0 for no effect and ±100 for the full control effect; nearly all actives have a fitted effect of over 50% in size
GLS inhibitor = qHTS for Inhibitors of Glutaminase (GLS). AID 624170, 2012. Potency, µM (highest dose often 45.5 µM), for the others: at the top dose activity change, negative = inhibition, usual class: inhibitors. GLS enzymatic activity, qHTS titration. Glutaminase kidney isoform, mitochondrial (Homo sapiens), O94925. 410,000 compounds, 0.21% hits; note: % is set by controls: 0 for no effect and ±100 for the full control effect
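Assay buffer: 45 mM KH2PO4 pH 8.2, 0.02% Tween-20. hKGA acts on L-glutamine (1 mM solution added); product glutamate is reported by an oxidase/peroxidase Amplex Red coupling, with fluorescence taken at baseline and 30 min.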
G9a inh = qHTS Assay for Inhibitors of Histone Lysine Methyltransferase G9a. Potency, µM (doses to about 102 µM), for inactives: at the top dose activity, negative = inhibition, most hits filed as inhibitors. G9a H3K9 monomethylation, AlphaScreen, 2 h. 350,000 compounds, 8.8% hits. Histone-lysine N-methyltransferase EHMT2 (Homo sapiens), Q96KQ7; note: % is set by controls: 0 for no effect and ±100 for the full control effect; nearly all actives have a fitted effect of over 75% in size
Target sequence (Q96KQ7 913-1193 limits assumed): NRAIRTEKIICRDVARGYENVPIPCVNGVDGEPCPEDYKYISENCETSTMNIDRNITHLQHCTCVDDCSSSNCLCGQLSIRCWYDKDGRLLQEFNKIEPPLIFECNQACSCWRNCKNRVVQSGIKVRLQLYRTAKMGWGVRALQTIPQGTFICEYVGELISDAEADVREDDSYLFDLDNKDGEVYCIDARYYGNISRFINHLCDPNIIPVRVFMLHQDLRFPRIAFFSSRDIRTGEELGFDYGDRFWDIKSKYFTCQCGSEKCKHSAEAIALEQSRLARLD
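Compounds were preincubated with 20 nM G9a for 15 min, after which biotinylated H3K9 peptide (500 nM) and SAM (20 uM) started a 2 h room-temperature reaction. Monomethylated product was quantified by antibody-based AlphaScreen chemiluminescence.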
HP1b binding inh = HTS for Inhibitors of HP1-beta Chromodomain Interactions with Methylated Histone Tails; Chromobox protein homolog 1 (Homo sapiens), P83916; AlphaScreen HP1-beta / biotin-H3K9me3 peptide binding; Potency, µM (titrated, usually from 114 µM), without a hit: top-dose activity change, negative = inhibition, most hits filed as inhibitors; 390,000 compounds, 0.56% hits; note: nearly all actives have a fitted effect of over 70% in size
Target sequence (P83916 whole entry, looked up): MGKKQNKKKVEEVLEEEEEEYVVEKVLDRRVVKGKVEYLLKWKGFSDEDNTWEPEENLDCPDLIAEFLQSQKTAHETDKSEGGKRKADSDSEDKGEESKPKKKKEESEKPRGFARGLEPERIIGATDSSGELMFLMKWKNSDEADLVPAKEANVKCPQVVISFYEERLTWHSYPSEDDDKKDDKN
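Compound inhibition of the preformed complex between 50 nM HP1-beta and 50 nM biotinylated H3K9me3 peptide was read by AlphaScreen. Buffer was PBS pH 7.4 with 0.01% Tween-20. Incubations ran 30 min at room temperature, with 10 ug/mL donor/acceptor beads.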
Numbers without * were called inactive; ? = inconclusive; · = not tested or not shown; [ ] = another dose, or the depositor's remark. Calls come from the whole dose curve; as a rule, active = well fitted curve in the direction sought with a large enough effect; inconclusive = small, poorly fitted or top-dose-only effect, or another doubt; inactive = no such curve, though single readings can be large; an effect the other way counts as inactive or inconclusive. Potency is the fitted concentration of half-maximal effect.

SMILES	BAZ2B block	JMJD2A Tudor	GLS inhibitor	G9a inh	HP1b binding inh
Cc1[nH]c2ccccc2c1CCN(Cc1cccnc1)C(=S)Nc1cccc(F)c1	·	?	23%	50µM*	-8%
COc1ccc(CC(=O)N2CC3(C)CC2CC(C)(C)C3)cc1 (stereo not given)	-4%	-6%	-5%	-15%[12.7 µM]	-1%
NC(=O)c1ccc(NC(=O)CNc2cc(S(=O)(=O)N3CCOCC3)ccc2N2CCCC2)cc1	·	-30%	21%	·	3%
CC(C)C1Cc2c(C#N)c(N)n(C)c(=S)c2CO1 (stereo not given)	-13%	-12%	0%	50µM*	25%
COc1ccc(NC(=O)CSc2nc(-c3cccc(C)c3)[nH]c2-c2ccccc2)cc1OC	22µM*	?	-15%	?	-14%
O=C(Nc1ccc(F)cc1)c1ccc2c(c1)NC(=O)c1ccccc1S2	-1%	-3%	1%	-28%[59 µM]	36%
O=C(CSc1cccc[n+]1[O-])Nc1ccc([N+](=O)[O-])cc1Cl	-13%	-1%	-2%	56µM*	42%
CC(=O)Nc1ccc(S(=O)(=O)Nc2cccn(Cc3ccc(C)cc3)c2=O)cc1	-8%	-29%	1%	3%	4%
CCOC(=O)c1ccc(-n2c(=S)sc3c(=O)[nH]c(C)nc32)cc1	-4%	?	-18%	1.8µM*	-39%
CN(C)S(=O)(=O)c1ccc(SCC(=O)Nc2cccc(S(=O)(=O)N3CCCC3)c2)nc1	·	-17%	-1%	·	32%
CCCN(Cc1nnc(-c2ccccc2Cl)o1)C(=O)c1cc([N+](=O)[O-])cc([N+](=O)[O-])c1	·	-27%	-1%	50µM*	0%
CS(=O)(=O)c1ccc2nc(NC(=O)c3ccccc3Br)sc2c1	-2%	-8%	0%	50µM*	34%
O=C(O)c1cccc(-n2c(O)c(C=C3N=c4ccccc4=N3)sc2=S)c1	-37%	?	21%	50µM*	-16%
Cc1ccc(C)c(/C(O)=C2\C(=O)C(=O)N(Cc3cccnc3)C2c2cccnc2)c1 (stereo not given)	79µM*	-22%	9%	?	17%
Cc1cc(C(=O)NNc2ccccc2F)no1	-1%	-4%	8%	40µM*	45%
O=C(Nc1cc(S(=O)(=O)N2CCOCC2)ccc1N1CCCCC1)c1ccccc1	-1%	-21%	23%	-14%[59 µM]	22%
O=C(O)c1cccc(-n2c(-c3cnccn3)n[nH]c2=S)c1	?	-16%	0%	10µM*	30%
COc1ccc(CN2C(=O)C(Cc3ccccc3)Nc3ncnc(N4CCN(c5ccccc5)CC4)c32)cc1 (stereo not given)	-33%	?	7%	18%[2.33 µM]	15%
COc1ccc(OC)c(CN2CCN(C(=O)c3cccc(S(=O)(=O)Nc4ccccc4OC)c3)CC2)c1	?	-36%	27%	-50%	-11%
COc1ccccc1CCNC(=O)c1ccc(C)o1	-5%	-21%	2%	0%[12.7 µM]	46%
Cc1ccc(CCNC(=O)C2CCCN(S(=O)(=O)c3c(C)noc3/C=C/N(C)C)C2)cc1 (stereo not given)	-8%	?	-1%	-5%	4%
Cc1ccc(/C=c2\sc3nc(-c4cccs4)nn3c2=O)o1	-32%	?	-2%	18µM*	0%
CN(C)[C@@H]1CCC[C@@H]1OC(=O)C(c1ccccc1)c1ccccc1	35µM*	1.1µM*	6%	13µM*	?
O=C(NC(=S)Nn1cnc2c(cnn2-c2ccccc2)c1=O)c1ccc(Oc2ccccc2)cc1	5%	-12%	4%	7%[59 µM]	12%
C=CCn1c(CNS(=O)(=O)c2ccc(Br)cc2)n[nH]c1=S	-13%	28µM*	-24%	32µM*	29%
SMILES	BAZ2B block	JMJD2A Tudor	GLS inhibitor	G9a inh	HP1b binding inh
Cc1ccccc1NC(=O)CCN1CCc2ccccc2C1	15%	-11%	-10%	·	24%
O=C(NCc1ccc2c(c1)OCO2)c1cccc(C(=O)NCc2ccc3c(c2)OCO3)c1	·	-21%	-4%	18%[59 µM]	23%
O=C(CNCc1ccco1)Nc1ccccc1-n1cccc1	?	?	-4%	13µM*	-9%
COc1ccc(C2=CC(c3ccccc3Cl)n3nc(-c4ccc(C)cc4)nc3N2)cc1 (stereo not given)	11µM*	?	-6%	?	-11%
Cc1ccc(C(=O)Nc2nc(-c3ccccn3)cs2)s1	20µM*	56µM*	4%	-2%[2.33 µM]	27%
CC1(C)CC(=O)C=C(c2ccc(CO)cc2)C1=O	·	·	4%	·	·
C=CCn1c(SCC(=O)c2ccccc2)nnc1-c1ccc2c(c1)OCO2	?	35µM*	-1%	20µM*	-19%
COc1cc(C(=O)Nc2ccc(NC(=O)C3CC3)nc2)cc(OC)c1OC	2%	0%	1%	25%	68%
N#Cc1nc(-c2ccc(OCc3ccccc3)cc2)oc1NCCCn1ccnc1	18µM*	28µM*	9%	?	45µM*
Cc1ncc(COCc2ccccc2)c(CO)c1OCc1ccccc1	·	-2%	1%	·	41%
C=CCNC(=S)N1CCN(Cc2ccc3c(c2)OCO3)CC1	50µM*	14µM*	1%	-6%[0.501 µM]	?
CCOc1cc(/C=C2\SC(=S)N(NC(=O)c3cccnc3)C2=O)ccc1O	10µM*	-35%	5%	10%[12.7 µM]	?
COc1cc(C2C(C#N)=C(N)OC3=C2C(=O)CC(C)(C)C3)ccc1OCCN1CCOCC1 (stereo not given)	-12%	-15%	-15%	50µM*	22%
CCC1CCCCN1CCCNC(=O)C1CCN(c2ncnc3c2nc2n3CCCCC2)CC1 (stereo not given)	-21%	-11%	-3%	-6%	34%
Cc1ccc(OCC(=O)NNC(=S)NC(=O)C2CCCCC2)c(C)c1	-14%	-35%	-7%	18µM*	13%
CCCC[C@@H]1CNCCN1CCc1cccc(F)c1	-36%	-12%	11%	-32%[2.33 µM]	34%
Cc1cc(O)ccc1Nc1nc(-c2sc(N)nc2C)cs1	-2%	50µM*	40%	15%[59 µM]	-31%
COc1cccc(C2C=C(Nc3ccccc3)C(=O)N2c2ccccc2)c1 (stereo not given)	11%	-18%	-4%	45µM*	27%
COc1ccc(-n2c(=S)[nH]c3cc(C(=O)NCc4ccccc4)ccc3c2=O)c(OC)c1	0%	-10%	-5%	22µM*	28%
CCCCC(CC)CN=C(N)NC(N)=NCCCCCCN=C(N)NC(N)=NCC(CC)CCCC (stereo not given)	3%	79µM*	16µM*	-26%[59 µM]	33%
CC1C/C(=N/Nc2ccc([N+](=O)[O-])cc2[N+](=O)[O-])CC(C)(C)C1 (stereo not given)	10µM*	5.6µM*	-12%	10µM*	8.9µM*
CC(=O)c1cccc(NC(=S)NNC(=O)c2ccco2)c1	5%	3%	11%	35µM*	33%
